# Source: PubChem BioAssay AID720553 (National Center for Advancing Translational Sciences (NCATS), 2013)
# Out of some 340,000 compounds screened, about 3,300 (0.97%) were called active.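 How the source made its calls: active means maximum activity change below -70%; inconclusive means maximum activity change from -70% to -50%; inactive means maximum activity change above -50%.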 The sample as a whole holds a higher share of actives than the screen did.
# System: Potassium voltage-gated channel subfamily H member 2, brain isoform KCNH2 3.1 (human)
# Experiment: qHTS for Inhibitors of KCHN2 3.1: Mutant qHTS
# Settings: U2OS KCNH2 3.1, thallium flux FluxOr; stronger effect = lower value
# Text: Many antipsychotic drugs that inhibit the neurotransmitter dopamine also bind to hERG1 channel which might help explain their antipsychotic activity but also produces cardiac side effects. The discovery of the novel KCNH2 3.1 isoform offers a potential new target for the development of antipsychotic drugs without cardiac side effects. This proposal will use a high throughput thallium flux assay developed for KCNH2 to screen compounds that modulate the activity of KCNH2 3.1. The wild type KCNH2 channel will also be screened in parallel to help define the selective modulators of this KCNH2 3.1 potassium channel. The resulting compounds will be validated in electrophysiology experiments. The availability of animal models will allow future testing in vivo for effects on memory and other aspects of animal physiology linked with psychosis. NIH Chemical Genomics Center [NCGC] NIH Molecular Libraries Probe Centers Network [MLPCN] MLPCN Grant: MH096539 Assay Submitter (PI): James Barrow, Johns Hopkins University, Lieber Institute for Brain Development
# U2OS cells were resuspended in cell media containing 10% fetal calf serum (FCS) at a concentration of 2 million cells / mL. The solution was treated with the mutant (3.1) virus at 1.77 x 10^8 / mL and allowed to incubate at room temperature in the dark. After 4 hours of incubation, DMEM + 10% fetal bovine serum (FBS) was added to the cell solution. Three microliter was then dispensed into a 1536 tissue culture treated black assay plates which were incubated overnight at 37 C. Two microliter of loading buffer (HBSS + HEPES + Red40 dye quencher + FluxOr dye) was added and the assay plates were incubated for 45 min at room temperature in the dark. […] A stimulation buffer was added to the plate and the second kinetic read (2 min) was obtained. The rate constant was calculated from the kinetic reads and normalized to the positive and negative DMSO controls.
# On the % scale 0 is the no-effect control and ±100 the full control effect.
row,Compound,activity change
1,O=Cc1cn(CCOc2ccc(F)cc2)c2ccccc12,-5.46% (inactive)
2,COc1ccc(Cn2nnc3c(=O)[nH]c(C4CCN(C(=O)c5ccccc5Cl)CC4)nc32)cc1,-29.8% (inactive)
3,Nc1cccc(OCCCCCOc2cccc(N)c2)c1,-1.75% (inactive)
4,CC(C)[C@H](NC(=O)c1ccccc1F)C(=O)Nc1cccc(S(=O)(=O)N2CCOCC2)c1,9.74% (inactive)
5,O=C(CNC(=O)N1CC(=O)Nc2ccccc21)Nc1ccc(Br)cc1F,2.32% (inactive)
6,COc1cc(OC)cc(C(=O)Nc2ccc(-c3nc4ccccc4o3)c(O)c2)c1,-93.4% (active)
7,O=C(CN1CCSCC1)N/N=C/c1ccc(F)cc1,1.88% (inactive)
8,CN(C)/C=C(/C(=O)c1ccccc1Cl)S(C)(=O)=O,-180% (active)
9,COc1ccc(NC(=O)C[C@H]2C(=O)N(CCc3ccccc3)C[C@@H]2C)cc1,5.84% (inactive)
10,Cc1ccc(-c2nc3ccc(Cl)cn3c2Cc2ccccc2)cc1,-5.74% (inactive)
11,O=C(Nc1ccccc1-c1ccccc1)c1cccs1,3.41% (inactive)
12,COc1ccc(CCNC(=O)COC(=O)C2CCCCC2)cc1,8.75% (inactive)
13,N#Cc1cccc(NC(=O)CN2CCCCCC2)c1,13.8% (inactive)
14,COc1ccc(C(=O)C2CCCN(Cc3cccn3-c3ccccn3)C2)c(C)c1 (centres undefined),-108% (active)
15,CCc1cc(C(=O)c2ccc(OC)cc2)c(NC(=O)CN2CCN(C)CC2)s1,-103% (active)
16,O=C(COC(=O)c1ccccc1Cl)NC1CCCCCCC1,-1.39% (inactive)
17,O=[N+]([O-])c1ccc(C(S(=O)(=O)Cc2ccccc2)S(=O)(=O)Cc2ccccc2)cc1,-21.9% (inactive)
18,CCCCN1C(=O)C(CC(=O)NC(c2ccccc2)c2ccccc2)CC(C(=O)N2CCOCC2)=C1C (centres undefined),-3.63% (inactive)
19,O=[N+]([O-])c1cccc(S(=O)(=O)N2CCCCCC2)c1,-16.9% (inactive)
20,Cc1cc(=O)oc2cc(NC(=O)C3CC(=O)N(Cc4ccccc4)C3)ccc12 (centres undefined),-71% (active)
21,COc1cc(C(=O)NC2CCN(Cc3ccccc3)CC2)cc(Cl)c1OC(C)C,-16.6% (inactive)
22,Cc1ccc2nc(-c3ccc(NC(=O)c4cccnc4)cc3)oc2c1,-11.7% (inactive)
23,Cc1ccc(C(=O)N2CCCc3ccccc32)c(Cl)c1,1.37% (inactive)
24,Cc1ccc(C(CNC(=O)Nc2ccccc2)N2CCN(C)CC2)cc1 (centres undefined),-194% (active)
